Source: PubChem BioAssay
Shown are actives, neighbours in structure and some others; about 3.5% of the full set was active somewhere.
GPR151 activ: activates the human receptor GPR151. Q8TDV0. PathHunter beta-arrestin GPR151 cells, luminescence. activation, % at 11.2 µM. 1% of 650,000 active; in the data active = activation above about 4.9%
TEAD-YAP inh: TEAD-YAP interaction inhibition | inhibition, % at 9.12 µM | 1.4% of 640,000 active | HEK-TIYL cells, TEAD-Gal4/YAP UAS-luciferase luminescence; in the data active = inhibition above about 32%
FBW7 activator: human FBW7 E3 ligase activation, primary screen. 0.13% of 650,000 active. normalized activity (activation), % at 26.1 µM. Q969H0. AlphaScreen FBW7–phospho-cyclin E peptide binding, activator screen. AID 1259310; in the data active = normalized activity above about 1.9%;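 note: purified mutant Fbw7 with reduced substrate affinity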
MITF inh: blocks human microphthalmia-associated transcription factor. O75030. AlphaScreen MITF homodimerization, bead proximity signal. inhibition, % at 2.6 µM. 0.91% of 650,000 active. AID 1259374; in the data active = inhibition above about 50%
Target sequence (O75030 whole entry, looked up): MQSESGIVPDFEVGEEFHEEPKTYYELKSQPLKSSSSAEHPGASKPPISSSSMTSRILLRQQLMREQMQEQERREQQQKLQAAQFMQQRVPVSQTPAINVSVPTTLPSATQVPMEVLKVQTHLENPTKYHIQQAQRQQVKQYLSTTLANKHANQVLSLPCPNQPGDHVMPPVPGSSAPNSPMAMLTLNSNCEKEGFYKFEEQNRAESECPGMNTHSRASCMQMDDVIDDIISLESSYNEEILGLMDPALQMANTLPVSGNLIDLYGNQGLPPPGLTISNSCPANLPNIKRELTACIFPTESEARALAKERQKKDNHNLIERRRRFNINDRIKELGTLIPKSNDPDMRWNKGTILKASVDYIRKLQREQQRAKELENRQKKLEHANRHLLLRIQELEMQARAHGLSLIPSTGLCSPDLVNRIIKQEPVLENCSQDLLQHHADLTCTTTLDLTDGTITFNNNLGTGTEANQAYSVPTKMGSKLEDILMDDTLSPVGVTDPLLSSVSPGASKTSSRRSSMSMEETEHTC
Numbers stand for hits; n = inactive.

SMILES	GPR151 activ	TEAD-YAP inh	FBW7 activator	MITF inh
CC(C)N(CCNC(=O)c1cccc(-c2ccccc2)n1)C(C)C	n	n	n	n
Cc1ccc2onc(CNC(=O)NCc3ccc(F)cc3)c2c1	n	n	n	n
N#CC1=C(N)Oc2cc(N)ccc2C1c1cccc(Br)c1 (stereo not given)	n	55	n	n
COc1ccc(CCNC(=O)c2ccc3nc(Nc4ccc5ncccc5c4)sc3c2)cc1	n	32	n	n
COc1cc(C2CC(=O)Nc3cc4c(cc32)OCO4)c(Br)c(OC)c1OC (stereo not given)	n	51.1	n	n
COC(=O)c1ccc(N2C(=O)c3ccc(C(=O)OC(C)C(=O)c4ccccc4)cc3C2=O)cc1 (stereo not given)	n	n	n	n
COCCNCCCCOc1c(Cl)cc(C)cc1Br	n	n	n	n
COc1ccc(CCCC(=O)N/N=C/c2cccc(OC)c2O)cc1C	n	42.3	n	n
CCOc1ccccc1-n1c(C)cc(/C=C2\C(=N)N3C(C)=CSC3=NC2=O)c1C	n	n	n	n
CCCCNc1cc(N2CCN(CCO)CC2)c2noc3c2c1C(=O)c1ccccc1-3	n	n	n	53.8
O=[N+]([O-])c1ccc(S(=O)(=O)N2CCN(C3CCCCCC3)CC2)cc1	n	n	n	n
Cc1cc(C(=O)NN=C2C3CC4CC(C3)CC2C4)c2ccccc2n1	n	47	n	n
CCc1cccc(NC(=O)Nc2ccccc2)c1	n	n	n	n
CNC(=O)c1cc(N2CCOCC2)ccc1Nc1cc(Nc2ccc3c(c2)CC(=O)N3)ncc1C(F)(F)F	n	n	n	n
COc1ccc(-n2ncc3c(N4CCCCCC4)ncnc32)cc1	n	97	n	n
CNC(=O)c1ncccc1Nc1cc(Nc2ccc3c(c2)NC(=O)C3)ncc1C(F)(F)F	n	n	n	n
CN=c1scc(-c2ccc(C)c(C)c2)n1/N=C/c1ccc(O)c(O)c1O	n	70.1	n	n
Nc1cccc(F)c1Nc1ccc2c(cnn2-c2cccc(C(=O)NCCN3CCOCC3)c2)c1	n	79	n	n
CCOc1ccc(N(CC(=O)N2CCOCC2)S(C)(=O)=O)cc1	n	n	2.1	n
O=[N+]([O-])c1cc([N+](=O)[O-])c2cccnc2c1Oc1ccccc1O	n	n	n	68
CN(C)c1ccc(/C=C2\Oc3c(ccc(O)c3O)C2=O)cc1	n	n	n	54.9
COc1cc(-c2cnc3c(NCc4cccnc4)nccn23)cc(OC)c1OC	n	39	n	n
O=C(Cc1ccccc1)Nc1ccnn1C1CCN(C2CCCCC2)CC1	n	n	n	n
CC1CCCN(C(=O)Cn2c(=O)oc3cc(S(=O)(=O)N4CC(C)CC(C)C4)ccc32)C1 (stereo not given)	n	n	n	n
CCC(Sc1nc2ccccc2c(=O)n1NC(=O)c1ccc(OC)cc1)C(=O)NCc1cccnc1 (stereo not given)	n	79.4	n	n
SMILES	GPR151 activ	TEAD-YAP inh	FBW7 activator	MITF inh
O=C1c2ccccc2C(Nc2cc(F)ccc2F)N1c1cccnc1 (stereo not given)	n	n	n	n
CCOC(=O)c1c(NC(N)=O)sc2c1CCCC2	n	n	n	n
COc1ccc(-c2cc(-c3cc(OC)ccc3O)[nH]n2)cc1	n	n	n	n
O=C(/C=C\c1ccccc1)Nc1c2c(nn1-c1ccccc1)CS(=O)C2 (stereo not given)	n	n	n	n
O=C(/C=C\c1ccco1)Nc1cc([N+](=O)[O-])ccc1F	n	60	n	n
CSc1ccc2nc(N3CCN(C(=O)c4c(C)cnn4C)CC3)sc2c1	n	44	n	n
COc1cc(C2C3=C(CCCC3=O)Nc3ccc4ncccc4c32)ccc1OC(C)=O (stereo not given)	n	54	n	n
Cc1ccc(NC(=O)CSc2nnc(C)s2)c(C)c1	n	n	n	n
CCc1ccc(C2=CC(c3cc(OC)ccc3OC)n3ncnc3N2)cc1 (stereo not given)	n	51	n	n
Cc1nc2sccn2c1-c1csc(Nc2ccc(Cl)cc2)n1	n	50.1	n	n
Cc1cc(C)nc(/N=C(\N)Nc2ccc(Oc3ccccc3)cc2)n1	n	32	n	n
Cc1[nH]c(=O)[nH]c(=O)c1NC(=O)c1sc2nc3ccc(C(C)C)cc3cc2c1N	n	79	n	n
COC(=O)c1ccc(C)c(NS(=O)(=O)c2ccc(SC)cc2)c1	n	47	n	n
CCOc1ccc(C(=O)NC(=S)Nc2cccnc2)cc1[N+](=O)[O-]	n	n	n	n
Cc1ccc(C2CC(c3cccs3)=NN2C(=O)CSc2nnc(CNC(=O)c3ccccc3F)n2CCc2ccccc2)cc1 (stereo not given)	n	n	n	n
COc1ccc(O)c(/C=N/NC(=O)/C(=C\c2cccs2)NC(=O)c2ccccc2)c1	n	58	n	n
NC(CO)C(=O)N/N=C/c1ccc(O)c(O)c1O (stereo not given)	n	n	n	96
O=C(Nc1ccccc1OC(F)(F)F)c1cccnc1	n	n	n	n
CN1CCCN(Cc2ccc(C(F)(F)F)cc2)CC1	n	n	n	n
COc1cccc(OC)c1C(=O)Nc1ccc2oc(=O)ccc2c1	n	n	n	n
O=C(NC(=S)NC1C2CC3CC(C2)CC1C3)c1ccco1 (stereo not given)	n	n	n	n
COc1cccc(-n2cc(-c3cc4ccccc4oc3=O)[nH]c2=S)c1	n	95	n	n
O=C(CN1CCOCC1)N/N=C/c1ccccc1Br	n	n	n	n
O=C(O)CCCCCNC(=O)C(c1ccccc1)c1ccccc1	n	n	n	n
CC1=CSC2=NC(=O)/C(=C/c3cc(C)n(-c4ccccc4C)c3C)C(=N)N12	n	68	n	n
SMILES	GPR151 activ	TEAD-YAP inh	FBW7 activator	MITF inh
CC(=C/c1ccccc1)/C=N/NC(=O)c1ccccn1	n	n	n	n
Cc1ccc(NC(=O)C(=O)NCCc2ccc(S(N)(=O)=O)cc2)cc1C	n	n	n	n
COc1ccc(CCNC(=O)c2csc(Nc3ccc(N4CCOCC4)cc3)n2)cc1	n	71.4	n	n
CCc1c(C(=O)N2CCN(c3cccc(OC)c3)CC2)[nH]c(C)c1C(C)=O	n	54	n	n
COc1cc([N+](=O)[O-])cc(/C=N/NC(=O)c2ccccc2Br)c1O	n	n	n	73
CCOCCCNC(=O)/C(C#N)=C/c1ccc(Cl)c([N+](=O)[O-])c1	n	n	n	n
COc1ccc(Cc2cnc(NC(=O)c3ccc(C)cc3)s2)cc1	n	50	n	n
CO[C@H](C(=O)[C@@H](O)[C@@H](C)O)[C@@H]1Cc2cc3cc(O[C@H]4C[C@@H](O[C@H]5C[C@@H](O)[C@H](O)[C@@H](C)O5)[C@H](O)[C@@H](C)O4)c(C)c(O)c3c(O)c2C(=O)[C@H]1O[C@H]1C[C@@H](O[C@H]2C[C@@H](O[C@H]3C[C@](C)(O)[C@H](O)[C@@H](C)O3)[C@@H](O)[C@@H](C)O2)[C@H](O)[C@@H](C)O1	n	92	n	n
C[C@H](c1ccccc1)n1c(=O)[nH]c2ncc(-c3ccc(C(=O)N4CCN(C)CC4)cc3)nc21	n	n	n	n
O=C(NCc1ccccc1Cl)c1c(O)nc2ccccn2c1=O	n	n	n	n
